In the supplement of paper PMC7801607:

How the values were obtained:
CHO = experiment: % viability of CHO cells (MTT); higher = less toxic; conditions: 48 h
How it was run: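 Viability was given as a percentage of untreated cells and measured colorimetrically by the tetrazolium (MTT) assay. Before this, CHO cells at 10^6 cells/well in 200 µL attached overnight, then received fresh medium containing compound at 2 or 20 µM for 48 h.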

HepG2-A16-CD81 = experiment: % inhibition of HepG2 viability (CellTiter-Glo); higher = more toxic; conditions: 5 µM
[1] = tested on: Plasmodium falciparum NF54 stage IV/V gametocytes; experiment: % inhibition of gametocyte viability (PrestoBlue); higher = more inhibition; conditions: 48 h
How it was run: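 Values are percent inhibition of gametocyte viability, normalised to vehicle and kill controls in a single run. Stage IV/V NF54 gametocytes (2% gametocytaemia, 5% haematocrit, 100 µL/well) were held with compound at 1 or 5 µM for 48 h at 37 °C, stationary and hypoxic. Viability was read as 612 nm fluorescence on 70 µL of supernatant after a 2 h incubation with 10 µL PrestoBlue.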

[2] = tested on: Plasmodium falciparum NF54 asexual blood stage; experiment: % inhibition of asexual blood stage proliferation (pLDH); higher = more inhibition; conditions: 72 h
How it was run: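 Using 96-well plates, the screen was run twice on separate occasions with Plasmodium falciparum NF54 ring-stage cultures at 1% haematocrit and 2% parasitaemia. Each culture was exposed to compound at 2 or 20 µM for 72 h at 37 °C under a gas mix of 4% CO2, 3% O2 and 93% N2. After incubation, the parasite lactate dehydrogenase assay was read colorimetrically at 620 nm. From this readout, percent inhibition of asexual proliferation was derived against control wells.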

[3] = tested on: Plasmodium falciparum NF54 stage IV/V gametocytes; experiment: % inhibition of gametocyte viability (ATP bioluminescence); higher = more inhibition; conditions: 24 h
How it was run: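 Viability of stage IV/V NF54 gametocytes is given as percent inhibition, normalised to control wells in a single run. Gametocytes enriched on density gradients were seeded at 30,000 per well in 96-well plates with compound at 1 or 5 µM and held at 37 °C for 24 h. ATP was then read with the Promega BacTiter Glo bioluminescence system.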

[4] = tested on: Plasmodium falciparum NF54 stage IV/V gametocytes; experiment: % inhibition of gametocyte viability (luciferase reporter); higher = more inhibition; conditions: 48 h
How it was run: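 Luminescence from 30 µL lysate combined with 30 µL Promega luciferin substrate was recorded on a GloMax-Multi+ reader using 10 s integration. The lysate came from stage IV/V NF54-Pfs16-GFP-Luc gametocytes (2% gametocytaemia, 2% haematocrit) held with compound at 1 or 5 µM for 48 h at 37 °C under stationary, hypoxic conditions. Percent inhibition was normalised against controls run once.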

[5] = tested on: Plasmodium berghei ANKA liver stage in HepG2-A16-CD81; experiment: % inhibition of liver stage parasite viability (luciferase); higher = more inhibition; conditions: 5 µM; 48 h
Procedure: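 Single-concentration screen of the MMV Pandemic Response Box. P. falciparum NF54 asexual blood stages: pLDH assay, 72 h at 37 °C, 2 and 20 µM, n=2. Stage IV/V gametocytes (NF54): luciferase reporter (NF54-Pfs16-GFP-Luc, 48 h), ATP bioluminescence (24 h) and PrestoBlue (48 h) at 1 and 5 µM, n=1. P. berghei liver stage (luciferase in HepG2-A16-CD81, 48 h post infection) at 5 µM, n=4. All normalised to DMSO and kill controls as % inhibition.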
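Wherever % inhibition of HepG2 viability (CellTiter-Glo) is given: HepG2-A16-CD81 hepatoma cells plated as in the liver-stage assay but without sporozoites, with DMSO wells as negative and 25 µM puromycin as positive control.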

Structure (SMILES)	% viability of CHO cells (CHO; 2 µM) [%]	% viability of CHO cells (CHO; 20 µM) [%]	% inhibition of HepG2 viability (HepG2-A16-CD81) [%]	% inhibition of gametocyte viability ([1]; 1 µM) [%]	% inhibition of gametocyte viability ([1]; 5 µM) [%]	% inhibition of asexual blood stage proliferation ([2]; 2 µM) [%]	% inhibition of asexual blood stage proliferation ([2]; 20 µM) [%]	% inhibition of gametocyte viability ([3]; 1 µM) [%]	% inhibition of gametocyte viability ([3]; 5 µM) [%]	% inhibition of gametocyte viability ([4]; 1 µM) [%]	% inhibition of gametocyte viability ([4]; 5 µM) [%]	% inhibition of liver stage parasite viability [5] [%]
CCOC(=O)Nc1cc(NC(C)CC(C)CN(CC)CC)c2nc(-c3ccccc3)c(-c3ccccc3)nc2n1 (stereo unspecified)	94	116	12.9	26.4	51.1	37.7	54.6	28	75	< 0	51.1	55.5
Oc1c(C(Nc2nc3ccccc3s2)c2ccc(OC(F)F)cc2)ccc2cccnc12 (stereo unspecified)	79.6	74.4	45.6	26.7	60.6	70.5	65.8	22.2	24.6	12.2	54.3	52.7
NC(=O)c1ccccc1NC(=O)c1ccc(C(=O)Nc2ccccc2C(N)=O)cc1	87.5	120	0.348	< 0	< 0	5.85	13.6	< 0	< 0	< 0	0.0831	42
c1cnc(NCc2ccc(CNc3ncccn3)cc2)nc1	85.1	77.7	-9.29	9.96	14.8	13.7	35.1	< 0	< 0	3.69	< 0	25.6
Cc1cc(CCCOc2c(C)cc(-c3noc(C(F)(F)F)n3)cc2C)on1	103	125	7.06	6.7	35.6	44.6	65.2	4.65	5.28	10.6	< 0	-23.2
O=C1NC(=S)N/C1=C\c1cc(Br)cc(Br)c1O	91.8	63.5	-2.5	1.86	< 0	10.8	17.1	< 0	< 0	< 0	< 0	-2.17
O=C(Nc1nnc(-c2ccc(Cl)cc2)o1)c1nc2ccccc2s1	111	92.6	0.777	6.81	13.9	73.6	91.4	1.06	< 0	1.1	< 0	11
COc1cc(Cc2cnc(N)nc2N)cc(OC)c1OC	111	126	1.34	4.58	22.2	23.4	33.1	0.869	< 0	< 0	< 0	66.4
C[C@H](NC(CC(=O)c1ccccc1C(F)(F)F)C(=O)O)c1ccccc1 (stereo partly specified)	119	58.9	0.323	20.3	77.3	34.4	108	11.3	35.8	< 0	56.4	36.5
CC1=C(/C=C/C(C)=C/C=C/C(C)=C/C(=O)Nc2ccc(O)cc2)C(C)(C)CCC1	118	102	4.42	< 0	< 0	33.3	90	< 0	< 0	< 0	< 0	13.4
CC(C)(C)NC(=O)[C@@H]1C[C@@H]2CCCC[C@@H]2CN1C[C@@H](O)[C@H](Cc1ccccc1)NC(=O)[C@H](CC(N)=O)NC(=O)c1ccc2ccccc2n1	89	114	10.9	< 0	19.6	40	58.3	< 0	< 0	< 0	< 0	26.6
C[C@H]1CC[C@@]2(O)C(C)(C)[C@@H]3CC[C@@]2(C)[C@H]1C3	119	112	-2.52	< 0	< 0	7.01	18.1	< 0	< 0	< 0	< 0	29.2
NC(=O)[C@@H]1CC[C@@H]2CN1C(=O)N2OS(=O)(=O)O	82.9	117	4.71	< 0	< 0	30.8	16.5	1.17	< 0	< 0	1.87	12.2
NC(=S)N/N=C/c1ncccc1N	111	48.6	-22.6	80.3	91.2	73.5	78.5	< 0	15.5	1.59	5.86	63.5
Nc1nc2c(ncn2/C=C2/CC2(CO)CO)c(=O)[nH]1	102	5.45	-5.92	10.2	7.42	6.02	5.03	< 0	< 0	< 0	1.19	9.21
Nc1nc(O)c2ncn(COC(CO)CO)c2n1	83.5	59.2	3.01	< 0	< 0	6.2	41.8	< 0	0.568	7.58	< 0	7.49
N[C@H](CCC(=O)N[C@@H](Cc1c[nH]c2ccccc12)C(=O)O)C(=O)O	116	57.6	-8.85	< 0	3.44	28.8	43.7	4.77	< 0	6.42	< 0	21.3
CC(C)=CCC/C(C)=C/CNCCNC1C2CC3CC(C2)CC1C3 (stereo unspecified)	93.3	65.4	17.1	51.3	89.7	11.7	93	78	90.8	< 0	42.1	21.8
CCOc1ccc(/C=N/NC(=O)C2CC2c2ccc(C(C)(C)C)cc2)cc1OCC (stereo unspecified)	96.4	63.6	-8.74	< 0	1.6	18.7	37.8	< 0	< 0	17.9	< 0	11.3

Structure (SMILES)	% viability of CHO cells (CHO; 2 µM) [%]	% viability of CHO cells (CHO; 20 µM) [%]	% inhibition of HepG2 viability (HepG2-A16-CD81) [%]	% inhibition of gametocyte viability ([1]; 1 µM) [%]	% inhibition of gametocyte viability ([1]; 5 µM) [%]	% inhibition of asexual blood stage proliferation ([2]; 2 µM) [%]	% inhibition of asexual blood stage proliferation ([2]; 20 µM) [%]	% inhibition of gametocyte viability ([3]; 1 µM) [%]	% inhibition of gametocyte viability ([3]; 5 µM) [%]	% inhibition of gametocyte viability ([4]; 1 µM) [%]	% inhibition of gametocyte viability ([4]; 5 µM) [%]	% inhibition of liver stage parasite viability [5] [%]
CCCCc1ccc(S(=O)(=O)Nc2cc(C)on2)cc1	106	124	15.2	18	10.4	84.8	64.2	2.13	< 0	< 0	< 0	40.7
Nc1nc(NC2Cc3ccc(F)cc3C2)nc(N2CCCCC2)n1 (stereo unspecified)	96	79.3	2.58	28.3	55.5	26.7	91	5.3	< 0	< 0	7.28	23.6
Oc1cc(-c2cccc3ccccc23)[nH]n1	109	68.8	2.56	4.17	26.7	3.8	-4.8	< 0	< 0	< 0	< 0	45.4
CCOc1noc2cc(OCCC3CCN(c4ccc(C)nn4)CC3)ccc12	66.5	58	1.58	16.1	23.3	84.1	70.5	6.06	0.657	6.47	5.12	27.3
NC(=O)c1c(N)sc2c1CCCCC2	87	32	6.02	< 0	8.3	4.8	-4.48	< 0	< 0	0.638	1.6	-7.51
O=C(Nc1ccc(N2CCN(C(=O)c3ccccc3)CC2)cc1)c1ccc2c(c1)OCO2	114	113	38.8	5.65	< 0	62.9	44.8	0.482	< 0	9.21	< 0	33.5
CCC(CC)[C@H](NC(C)=O)[C@@H]1[C@H](O)[C@@H](C(=O)O)C[C@H]1NC(=N)N	88.2	59.8	-1.38	< 0	< 0	31	22.4	< 0	< 0	0.62	2.25	24.4
Cc1onc(-c2ccccc2)c1-c1ccc(S(N)(=O)=O)cc1	120	106	-1.58	12.1	41.6	48.8	77.5	1.41	< 0	0.106	< 0	4.19
FC(F)(F)c1cc(C(F)(F)F)c2ccc3nc(-c4nnco4)cn3c2n1	93.3	124	8.21	17.1	21.3	19.6	26.8	< 0	< 0	1.44	18	17.6
N[C@@H]1CN(c2c(F)cc3c(=O)c(C(=O)O)cn([C@@H]4C[C@@H]4F)c3c2Cl)CC12CC2	94.4	69.3	-1.55	< 0	10.3	36.2	99.6	< 0	< 0	0.138	< 0	-19.2
OC[C@@H]1CC[C@H](n2cnc3c(O)ncnc32)O1	119	114	-1.26	1.35	4.95	47.1	26.7	< 0	< 0	0.0967	< 0	18.8
O=C(NCCN1CCCCC1)c1cccc(C(F)(F)F)c1	96.7	-13	1.19	< 0	< 0	16.9	78.6	< 0	2.48	12.3	< 0	20.2
Nc1nc(-c2ccccc2)nc2[nH]nc(Nc3ccc(C(F)(F)F)cc3)c12	80.5	60.9	-9.27	15	7.65	20	80.5	< 0	< 0	< 0	< 0	53.1
CN(Cc1ccc(C(C)(C)C)cc1)Cc1cccc2ccccc12	92.4	110	2.12	7.34	8.91	-5.03	71.1	< 0	< 0	< 0	< 0	10.2
CCOC(=O)/C=C/[C@H](C[C@@H]1CCNC1=O)NC(=O)[C@H](CC)n1cccc(NC(=O)c2cc(C)on2)c1=O	89	79.7	0.129	12	12.7	43.3	49.5	< 0	< 0	6.73	10.7	9.24
Cc1cc(CCOc2c(C)cc(-c3nnn(C)n3)cc2C)on1	100	105	-1.96	26.4	21.8	12.7	31	< 0	< 0	4.37	32.2	33.8
Clc1cc2nc(C3CCNCC3)n(Cc3ccc(CNCCc4cnc[nH]4)cc3)c2cc1Cl	88.7	96.1	2.02	< 0	1.67	27.7	98	< 0	0.428	< 0	< 0	45.7
COc1c(F)c(F)cc2c(=O)c(C(=O)O)cn(C3CC3)c12	82.2	80.7	3.68	16.8	16.9	20.8	56.5	< 0	< 0	< 0	< 0	15.1
COc1ccc(NC(=O)c2cc3ccccn3n2)cc1	112	57	-0.446	< 0	10.6	20.3	87.1	< 0	< 0	< 0	< 0	-110
